Results taken from PubChem BioAssay (NCI).
Values joined by “and” are separate entries in the source; they are usually repeats but may differ in a detail not shown here. Identical values can stand only once. The panel holds about 83,000 compounds, 20% with a hit somewhere; the sample as a whole holds those more often.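 Note: values are percent growth. 100 is the growth of untreated cells, values between 100 and 0 indicate rising inhibition; between -100 and 0 indicates cell death.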 Active and inactive are the calls of the source. How the source made its calls: active means growth percent below 10; inactive means the rest.

Key:
Assay in all cases: NCI-60 one-dose screen, 48 h (100 = growth as untreated, 0 = no growth, -100 = all killed)
Settings in all cases: 10 µM unless noted
T-47D breast = tested on: T-47D breast
BT-549 breast = tested on: BT-549 breast
MDA-MB-435 melanoma = tested on: MDA-MB-435 melanoma
SW-620 colon = tested on: SW-620 colon
HCT-116 colon = tested on: HCT-116 colon
HCC-2998 colon = tested on: HCC-2998 colon
KM12 colon = tested on: KM12 colon
MCF7 breast = tested on: MCF7 breast

Measured: growth

COc1ccc2oc3cc(NCCN(C)C)ccc3c(=O)c2c1
inactive: T-47D breast 80.6% and 63.4% | BT-549 breast 97.2% and 93.9% | MDA-MB-435 melanoma 85.8% and 70.8% | SW-620 colon 78% and 55.4% | HCT-116 colon 93.9% and 54.1% | HCC-2998 colon 97.4% and 77.1% | KM12 colon 90.1% and 79.8%

COC(=O)c1nc(=S)[nH]c(C(=O)OC)c1C(=O)c1ccc(OC)cc1
inactive: T-47D breast 125% | BT-549 breast 109% | MDA-MB-435 melanoma 110% | SW-620 colon 105% | HCT-116 colon 115% | HCC-2998 colon 118% | KM12 colon 103%

CC1CC(O)CC(C)(C)C1.CC1CC(O)CC(C)(C)C1.CC1CC(O)CC(C)(C)C1.CC1CC(O)CC(C)(C)C1.[Ti] (stereo not drawn)
inactive: T-47D breast 92.7% | BT-549 breast 111% | MDA-MB-435 melanoma 99.6% | SW-620 colon 99.8% | HCT-116 colon 99.5% | HCC-2998 colon 110% | KM12 colon 103%

CSc1nc(N)c(N)c(N)n1
inactive: T-47D breast 97.2% | BT-549 breast 101% | MDA-MB-435 melanoma 112% | SW-620 colon 104% | HCT-116 colon 86.5% | HCC-2998 colon 109% | KM12 colon 104%

Nc1ccc(Cl)c(S(=O)(=O)O)c1
inactive: T-47D breast 92.4% | BT-549 breast 96% | MDA-MB-435 melanoma 107% | SW-620 colon 99.1% | HCT-116 colon 102% | HCC-2998 colon 110% | KM12 colon 103%

C/C=C(/C(=O)NC(N)=O)C(C)C
inactive: T-47D breast 99.1% | BT-549 breast 106% | MDA-MB-435 melanoma 107% | SW-620 colon 94.5% | HCT-116 colon 99.5% | HCC-2998 colon 115% | KM12 colon 90.8%

O=C(NC(=O)c1ccc(F)c(Cl)c1)NC1CC1
inactive: T-47D breast 91.8% | BT-549 breast 107% and 109% | MDA-MB-435 melanoma 114% and 102% | SW-620 colon 104% and 100% | HCT-116 colon 104% and 105% | HCC-2998 colon 96.2% and 106% | KM12 colon 105% and 101%

O=C(OCc1ccccc1)c1ccccc1
inactive: T-47D breast 96% and 87.9% | BT-549 breast 109% and 102% | MDA-MB-435 melanoma 105% and 112% | SW-620 colon 110% and 105% | HCT-116 colon 108% and 93.7% | HCC-2998 colon 102% and 93.9% | KM12 colon 104% and 102%

O=C1c2ccccc2CN1c1ccccc1
inactive: T-47D breast 95.8% | BT-549 breast 96.6% | MDA-MB-435 melanoma 97.9% | SW-620 colon 105% | HCT-116 colon 91.7% | HCC-2998 colon 128% | KM12 colon 101%

S=c1nn[nH]n1C1CCCCC1
inactive: T-47D breast 124% | BT-549 breast 125% | MDA-MB-435 melanoma 102% | SW-620 colon 99.8% | HCC-2998 colon 113% | KM12 colon 110%

CC(=O)c1cc2ccccc2o1
inactive: T-47D breast 100% | BT-549 breast 97.2% | MDA-MB-435 melanoma 109% | SW-620 colon 112% | HCT-116 colon 100% | HCC-2998 colon 109%

Cc1onc(-c2c(F)cccc2Cl)c1-c1ncc(-c2ccc(Cl)cc2)o1
inactive: T-47D breast 73.9% and 35.8% | BT-549 breast 73.8% and 40.7% | MDA-MB-435 melanoma 46.8% and 37.7% | SW-620 colon 37.3% and 29.4% | HCT-116 colon 27.1% and 16.6% | HCC-2998 colon 61.2% and 56.8% | KM12 colon 43.4% and 34.7%

CN(C)C(=N)N=C(N)N
inactive: T-47D breast 90.5% and 102% | BT-549 breast 80.2% and 156% | MDA-MB-435 melanoma 109% and 124% | SW-620 colon 108% and 105% | HCT-116 colon 108% and 98.3% | HCC-2998 colon 115% | KM12 colon 100% and 108%

NC1=NC(c2ccccc2)N=C(Nc2ccccc2)N1 (stereo not drawn)
inactive: T-47D breast 98.4% and 106% | BT-549 breast 74.5% and 83.4% | SW-620 colon 84.4% and 94.5% | HCC-2998 colon 93.6%
18.2% (inactive) and 7.52% (active): MDA-MB-435 melanoma

Nc1c(Cl)cc2c(c1Br)C(=O)c1ccccc1C2=O
inactive: T-47D breast 76% | BT-549 breast 114% | MDA-MB-435 melanoma 105% | SW-620 colon 99.6% | HCT-116 colon 96.7% | HCC-2998 colon 101% | KM12 colon 106%

CS(=O)(=O)c1nsc(N)n1
inactive: T-47D breast 95% | BT-549 breast 107% | MDA-MB-435 melanoma 107% | SW-620 colon 100% | HCT-116 colon 103% | HCC-2998 colon 98.4% | KM12 colon 105%

CCOC(=O)C1=CC(=O)CC(C)(C)O1
inactive: T-47D breast 110% and 107% | BT-549 breast 99.2% and 117% | MDA-MB-435 melanoma 119% and 111% | SW-620 colon 96.5% and 105% | HCT-116 colon 96.8% and 110% | HCC-2998 colon 102% and 108% | KM12 colon 107% and 76.9%

CC1NC(C)c2ccc3ccccc3c2O1 (stereo not drawn)
inactive: T-47D breast 108% | BT-549 breast 107% | MDA-MB-435 melanoma 111% | SW-620 colon 111% | HCT-116 colon 102% | HCC-2998 colon 110% | KM12 colon 111%

CCOC(=O)C(N)Cc1cc(I)c(O)c(I)c1 (stereo not drawn)
inactive: T-47D breast 105% and 111% | BT-549 breast 109% and 98.5% | MDA-MB-435 melanoma 105% and 114% | SW-620 colon 104% | HCC-2998 colon 104% and 96.6%

CCOP(=O)(OCC)/C(C#N)=C/c1c(C)[nH]c2ccccc12
inactive: T-47D breast 85.1% | BT-549 breast 98.3% | MDA-MB-435 melanoma 12.9% | SW-620 colon 98.2% | HCT-116 colon 101% | HCC-2998 colon 107% | KM12 colon 100%

Cc1cc(=NO)cc(C)n1O
inactive: T-47D breast 94.4% | BT-549 breast 82.8% | MDA-MB-435 melanoma 106% | SW-620 colon 100% | HCT-116 colon 97.3% | HCC-2998 colon 120% | KM12 colon 110%

N#Cc1c(N)nc2c(c(-c3ccc(Cl)cc3)nn2-c2ccccc2)c1C#N
inactive: T-47D breast 97.4% [100 µM] | BT-549 breast 94.2% [100 µM] | MDA-MB-435 melanoma 104% [100 µM] | SW-620 colon 107% [100 µM] | HCT-116 colon 94.7% [100 µM] | HCC-2998 colon 111% [100 µM] | KM12 colon 103% [100 µM]

Nc1nc(N)c2cc(S(=O)(=O)c3ccccc3)ccc2n1
inactive: T-47D breast 72.7% and 59% | BT-549 breast 81.4% and 54.6% | MDA-MB-435 melanoma 33.5% and 31% | SW-620 colon 21.8% and 25.3% | HCT-116 colon 16.3% and 13.4% | HCC-2998 colon 30.6% | KM12 colon 32.5% and 28.7%

COC(=O)c1cc(C(=O)OC)cc([N+](=O)[O-])c1
inactive: T-47D breast 111% | BT-549 breast 91.6% | MDA-MB-435 melanoma 115% | SW-620 colon 102% | HCT-116 colon 95.3% | HCC-2998 colon 99.2% | KM12 colon 112%

CC(C)(C)C1CCC(=NO)CC1 (stereo not drawn)
inactive: T-47D breast 96.6% | BT-549 breast 115% | MDA-MB-435 melanoma 99.8% | SW-620 colon 106% | HCT-116 colon 96.8% | HCC-2998 colon 107% | KM12 colon 103%

Oc1cccnc1CN1CCOCC1
inactive: T-47D breast 93.1% | BT-549 breast 118% and 115% | MDA-MB-435 melanoma 109% and 99.3% | SW-620 colon 109% and 101% | HCT-116 colon 104% and 103% | HCC-2998 colon 102% and 99.6% | KM12 colon 112% and 108%

CCN(C)c1ccccc1
inactive: T-47D breast 105% | BT-549 breast 84.2% | MDA-MB-435 melanoma 104% | SW-620 colon 110% | HCT-116 colon 106% | HCC-2998 colon 107% | KM12 colon 109%

C(=N\OCCc1ccccc1)/c1ccccn1
inactive: T-47D breast 114% | BT-549 breast 138% and 102% | MDA-MB-435 melanoma 109% and 106% | SW-620 colon 110% and 111% | HCC-2998 colon 105% and 104%

O=[N+]([O-])c1ccc(N2CCN=N2)cc1
inactive: T-47D breast 67.3% | BT-549 breast 85.3% | MDA-MB-435 melanoma 77.5% | SW-620 colon 81.8% | HCT-116 colon 81.7% | HCC-2998 colon 107% | KM12 colon 77.3%

COc1cc(NCCCCCNC(C)C)c2ncccc2c1
inactive: T-47D breast 82.3% | BT-549 breast 89.1% | MDA-MB-435 melanoma 97.8% and 106% | SW-620 colon 87.2% and 106% | HCC-2998 colon 102% and 90.2% | KM12 colon 91.4%

CCCC(=O)Oc1ccc2ccccc2c1
inactive: T-47D breast 92.2% | MDA-MB-435 melanoma 106% | SW-620 colon 92.1% | MCF7 breast 101% | HCC-2998 colon 97.9% | KM12 colon 113%

Clc1ccc2c(c1)N(C1CCCN(Cc3ccccc3)C1)c1ccccc1S2 (stereo not drawn)
active: MDA-MB-435 melanoma 5.2%
inactive: T-47D breast 69% | BT-549 breast 61.2% | SW-620 colon 22.6% | HCT-116 colon 12.1% | HCC-2998 colon 23%
